The text below walks through data of PubChem BioAssay (NCI).

A short description of experiment [1]: NCI Yeast Anticancer Drug Screen. Data for the rad50 strain (AID 155).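 Also: 0% = growth of vehicle-only cultures of the same strain.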 Conditions: S. cerevisiae rad50 strain growth inhibition; at 50.0 µM; active compounds read high. The method, boiled down: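 Relative growth inhibition (compound vs vehicle) was measured in yeast with a defined repair-gene alteration.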
A short description of experiment [2]: NCI Yeast Anticancer Drug Screen. Data for the mec2-1 strain (AID 157). To be noted: S. cerevisiae mec2-1 strain, at 50.0 µM, active compounds read high. The method, boiled down: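 Yeast mec2-1 mutant treated with compound. Readout: growth inhibition vs vehicle controls.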
Experiment [3] in a line: NCI Yeast Anticancer Drug Screen. Data for the sgs1 mgt1 strain (AID 161).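 Also: 0% = growth of cultures given vehicle only.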 To be noted: S. cerevisiae sgs1 mgt1 strain, at 50.0 µM, active compounds read high. The method, boiled down:
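Read-out: growth inhibition vs vehicle controls. Cells: mutant yeast strain deficient in DNA damage repair.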

A short description of experiment [4]: NCI Yeast Anticancer Drug Screen. Data for the cln2 rad14 strain (AID 165).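 Also: 0% = growth equal to vehicle treated cultures.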 Conditions: S. cerevisiae cln2 rad14 strain, at 50.0 µM, active compounds read high. The method in brief: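 cln2 rad14 yeast strain; compound exposure; growth inhibition read vs vehicle controls.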
A short description of experiment [5]: NCI Yeast Anticancer Drug Screen. Data for the bub3 strain (AID 167). To be noted: S. cerevisiae bub3 mutant strain, at 50.0 µM, active compounds read high. The method in brief:
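Screening used yeast with an engineered genetic alteration affecting cell cycle control. Compound-exposed cultures were compared with vehicle cultures, and reduced growth was taken as inhibition.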

The nature of experiment [6]: NCI Yeast Anticancer Drug Screen. Data for the mlh1 rad18 strain (AID 175). Conditions: S. cerevisiae mlh1 rad18 strain growth inhibition; at 50.0 µM; active compounds read high. The method in brief: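 Yeast w/ defined DNA-repair lesions; compound exposure; growth vs vehicle controls → % inhibition.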

Compounds without any hit were thinned out: in the full panel of roughly 79,000, 15% have a hit. Unmarked numbers belong to inactive results. Activity calls are given as the source filed them. Rule as the data show it: active = growth inhibition above about 70%; inactive = the rest.

Turning to `CCOC(=O)c1cnc(N(C)C)nc1SC(=N)N`, the growth inhibition in experiment [1] was -15.2%; in experiment [2] it was -0.7%; in experiment [3], -24.4%; in experiment [4], -53.9%; in experiment [5] it was -7.5%; in experiment [6], -18.6%.

For the compound `Cn1c(=O)c2snnc2n(C)c1=O`, the growth inhibition in experiment [1] was -2.75%; in experiment [2], -2.65%; in experiment [3], -2.65%; in experiment [4], -9.5%; in experiment [5] it was 2.9%; in experiment [6], -16.6%.

For the compound `Cc1nc2c(=O)[nH]c(N)nc2[nH]c1=O`, the growth inhibition is -10% in experiment [1]; -4% in experiment [2]; -6.15% in experiment [3]; -30.4% in experiment [4]; -13.8% in experiment [5]; 2.3% in experiment [6].

Regarding `Cn1c(O)c2c(c1O)C(=Nc1ccccc1)c1ccccc1C2=O`, the growth inhibition is 89.2% (active) in experiment [1]; 98.5% (active) in experiment [2]; 93% (active) in experiment [3]; 94.2% (active) in experiment [4]; 98.6% (active) in experiment [5]; 97.9% (active) in experiment [6].

Take `Cc1ccc(S(=O)(=O)NN=C2CCCCC2)cc1`: the growth inhibition in experiment [1] was -3.45%; in experiment [2], -11.4%; in experiment [3] it was -1.3%; in experiment [4] it was -19.4%; in experiment [5], -14.5%; in experiment [6], -11.8%.

Turning to `CCOC(=O)NC1OC(C(N)=O)C(O)C(O)C1O` (stereo unspecified), the growth inhibition in experiment [1] was 2.25%; in experiment [2], -5.7%; in experiment [3], 3.4%; in experiment [4], -33.3%; in experiment [5], 4.5%; in experiment [6] it was 1.4%.

Regarding `CC(C)=CCOc1cc(NC(=S)c2ccsc2C)ccc1Cl`, the growth inhibition in experiment [1] is -40.6%; in experiment [2], -24.6%; in experiment [3], -34.1%; in experiment [4], -22.4%; in experiment [5], -19.1%; in experiment [6] it was -36.3%.

For `OCC1(CO)CCCO1`, the growth inhibition in experiment [1] was 4.15%; in experiment [2], -21.9%; in experiment [3], -10.4%; in experiment [4] it was 5.1%; in experiment [5], -0.4%; in experiment [6], 2.55%.

On to `CCOC(=O)CC(C)(O)c1ccccc1` (stereo unspecified), for which the growth inhibition in experiment [1] is -12.2%; in experiment [2], -0.55%; in experiment [3] it was 23.4%; in experiment [4], -17.4%; in experiment [5], 12.3%; in experiment [6] it was 0.15%.

In the case of `CC(C)(c1ccccc1)c1ccc(Oc2ccc(C#N)c(C#N)c2)cc1`, the growth inhibition was -27.2% in experiment [1]; -7.6% in experiment [2]; -14% in experiment [3]; 3.3% in experiment [4]; -35.8% in experiment [5]; -21.6% in experiment [6].

For `CC(C)(C)C1CC/C(=N\Nc2ccc([N+](=O)[O-])cc2[N+](=O)[O-])C(Cc2ccccc2)C1` (stereo unspecified), the growth inhibition in experiment [1] is 11.9%; in experiment [2], 21.1%; in experiment [3], 19.5%; in experiment [4] it was -26.6%; in experiment [5], 16.9%; in experiment [6], 0%.

As for `CN(C)CC(O)c1ccc(Cl)c2ccccc12` (stereo unspecified), the growth inhibition was 3.95% in experiment [1]; -20.9% in experiment [2]; -31.9% in experiment [3]; -30.1% in experiment [4]; -8.7% in experiment [5]; 1.75% in experiment [6].

In the case of `O=C1CN(c2cccc(C(F)(F)F)c2)C(=O)CN1CCN1CC(=O)N(c2cccc(C(F)(F)F)c2)CC1=O`, the growth inhibition in experiment [1] is -30.6%; in experiment [2], -6.4%; in experiment [3], -3.55%; in experiment [4], -6.45%; in experiment [5], -14.1%; in experiment [6], -5.2%.

For the compound `O=C(O)CCc1nc2c(n1-c1ccccc1)C(=O)c1ccccc1C2=O`, the growth inhibition is 38.2% in experiment [1]; 20.5% in experiment [2]; 34.6% in experiment [3]; 34.3% in experiment [4]; 37.6% in experiment [5]; 34.2% in experiment [6].

As for `CC(=O)NC(CSC1=C2NC(=O)\C=C/C=C/C=C\C(C)C(O)CC(=O)/C(C)=C\CC(O)/C=C/C(C)C(O)C(C)C=C(C)C(=O)c3c(O)c(C)cc(c3C1=O)C2=O)C(=O)O` (stereo unspecified), the growth inhibition in experiment [1] was 1.1%; in experiment [2] it was 7.95%; in experiment [3], 36.6%; in experiment [4], 23.3%; in experiment [5], 15.4%; in experiment [6] it was 8.45%.

Take `CC(=O)NC(Cc1c[nH]c2ccccc12)C(=O)O` (stereo unspecified): the growth inhibition is -21.4% in experiment [1]; -37.8% in experiment [2]; -30.6% in experiment [3]; -23.4% in experiment [4]; -35.8% in experiment [5]; -5.65% in experiment [6].

Consider `O=C1c2ccccc2C(=O)N1CC(O)CCl` (stereo unspecified), for which the growth inhibition in experiment [1] is -21.3%; in experiment [2] it was -30.4%; in experiment [3], -0.45%; in experiment [4] it was 12%; in experiment [5] it was -14.5%; in experiment [6], -26.5%.

Turning to `COC(=O)Cc1nc2ccccc2[nH]c1=O`, the growth inhibition was -1.15% in experiment [1]; -3.25% in experiment [2]; -10.3% in experiment [3]; -29.2% in experiment [4]; -16.8% in experiment [5]; -5.7% in experiment [6].

On to `Cc1ccc2nc(C)cc(NC(=O)c3ccccc3)c2c1`, for which the growth inhibition in experiment [1] was 13.6%; in experiment [2], 8.45%; in experiment [3], 8.55%; in experiment [4], -18.1%; in experiment [5], -5.3%; in experiment [6], 24.2%.

On to `CCC(=O)Nc1ncnc2ncn(C(=O)CC)c12`, for which the growth inhibition in experiment [1] was -8.7%; in experiment [2], -48.2%; in experiment [3] it was -32.9%; in experiment [4], -23.6%; in experiment [5], -45.1%; in experiment [6], 9.65%.

For `Cc1cccc2c1-c1c(C)cccc1C(Cl)S(=O)(=O)C2` (stereo unspecified), the growth inhibition was 1.25% in experiment [1]; -4.6% in experiment [2]; -9.05% in experiment [3]; 4.55% in experiment [4]; 6.85% in experiment [5]; -1.65% in experiment [6].
